# Data reported in PubChem BioAssay (NCI).
# This is part of a sample that, as a whole, favours compounds with a hit. Of some 83,000 tested, about 20% had one in any assay.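 Negative percent growth values reflect cell death: -40 means 40% of the cells present at the start died, and -100 means all died.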 Unmarked numbers belong to inactive results. Calls of active or inactive are those of the source. The calls were made as follows: active = growth percent below 10; inactive = the rest.
# What was measured:
# Assay in all cases: NCI-60 one-dose screen, 48 h (100 = growth as untreated, 0 = no growth, -100 = all killed)
# Conditions in all cases: 10 µM unless noted
# NCI-H23 lung = tested on: NCI-H23 lung
# NCI-H226 lung = tested on: NCI-H226 lung
# NCI-H322M lung = tested on: NCI-H322M lung
# HOP-62 NSCLC = tested on: HOP-62 NSCLC
# NCI-H460 lung = tested on: NCI-H460 lung
# HOP-92 NSCLC = tested on: HOP-92 NSCLC
# NCI-H522 lung = tested on: NCI-H522 lung
# A549/ATCC NSCLC = tested on: A549/ATCC NSCLC
# 786-0 renal = tested on: 786-0 renal
# COLO 205 colon = tested on: COLO 205 colon
# DU-145 prostate = tested on: DU-145 prostate
# K-562 leukemia = tested on: K-562 leukemia
# MALME-3M melanoma = tested on: MALME-3M melanoma
# MDA-MB-231 breast = tested on: MDA-MB-231 breast
# RXF 393 renal = tested on: RXF 393 renal
# SF-268 CNS = tested on: SF-268 CNS
# SF-295 CNS = tested on: SF-295 CNS
# SF-539 CNS = tested on: SF-539 CNS
# UACC-257 melanoma = tested on: UACC-257 melanoma
# M14 melanoma = tested on: M14 melanoma
SMILES,growth (NCI-H23 lung),growth (NCI-H226 lung),growth (NCI-H322M lung),growth (HOP-62 NSCLC),growth (NCI-H460 lung),growth (HOP-92 NSCLC),growth (NCI-H522 lung),growth (A549/ATCC NSCLC),growth (786-0 renal),growth (COLO 205 colon),growth (DU-145 prostate),growth (K-562 leukemia),growth (MALME-3M melanoma),growth (MDA-MB-231 breast),growth (RXF 393 renal),growth (SF-268 CNS),growth (SF-295 CNS),growth (SF-539 CNS),growth (UACC-257 melanoma),growth (M14 melanoma)
C/C(Cc1ccc(Cl)cc1)=C(\c1ccc(OCCN2CCCCCC2)cc1)c1ccc(OC(=O)c2ccccc2)cc1,46.8%,86.2%,70%,81%,3.3% (active),-4.45% (active),62.4%,54.3%,12%,44.7%,55.6%,1.83% (active),11.7%,39.7%,22%,37.1%,56%,71%,45.2%,-49.8% (active)
Cc1nn(C)c2ncnc(N/N=C/c3cccc(O)c3O)c12,20.8%,42.7%,14.7%,4.24% (active),2.65% (active),23.3%,19.9%,20.9%,2.11% (active),-3.31% (active),18.1%,12.7%,-11.5% (active),24.7%,11%,6.68% (active),18.3%,5.37% (active),3.75% (active),-48.5% (active)
O=C(Nc1ccc(Oc2cccc(Cl)c2)c(Cl)c1)c1cccnn1,84.1%,78.8%,93.9%,101%,99.8%,84.4%,73.6%,75.3%,77.4%,106%,86.3%,77%,104%,95.5%,90.3%,83.9%,82.2%,95.3%,104%,92.8%
O=C(Nc1cccnc1Nc1ccccc1)c1cn(Cc2cccc(Oc3ccccc3)c2)nn1,68.3%,64.7%,71.8%,78.6%,42.6%,71.2%,61.3%,57.9%,56.7%,107%,69.8%,33%,56.3%,57.3%,50.1%,53.6%,52.3%,42%,73%,27.5%
N#C/C(=C\c1ccc(-c2cccc(Cl)c2)o1)C(=O)Nc1ncc(Cc2ccc(Cl)cc2)s1,59.6%,74%,33.6%,15.9%,25%,79.8%,83.4%,31.6%,37.3%,83.7%,55.9%,80.6%,42.7%,34.1%,86.7%,72%,45.3%,56.6%,23.9%,62.5%
COc1cc2c(c(OC)c1OC)C(=O)CC(c1cccc(C(=O)Nc3ccccc3Br)c1)O2 (stereo not given),102%,86%,98.1%,97.1%,110%,68.4%,69.9%,97.8%,88%,95.4%,83.7%,74.1%,99.6%,91.1%,110%,73.8%,98.1%,90.4%,92.7%,91.1%
O=C(Nc1ccc(Nc2ccncc2)cc1)c1ccc(Nc2ccnc3ccc([N+](=O)[O-])cc23)cc1,86.9%,89.8%,116%,113%,68.2%,87.7%,102%,94.7%,99.2%,131%,103%,80.5%,114%,80.5%,116%,97.6%,106%,85.5%,101%,108%
Nc1c(C(=O)Nc2cccc3ncccc23)sc2nc3c(cc12)CN(Cc1ccccc1)CC3,67.7%,77.2%,83%,73.1%,84.3%,74.1%,55.8%,90.3%,88.1%,112%,93.9%,34.8%,76.2%,75.3%,80.8%,84.6%,67.5%,88.7%,69.2%,90.1%
